Experimental data as given in a collection of fitness landscapes (doi:10.1126/science.1257360).
Whole data set: some 140,000 sequences, median “enrichment ratio after two sorts for PhoP signalling” near 0, cut for the highest 2% near 11. What follows is part of a selection rich in the highest values, with near analogues and random picks from the rest.

B1: PhoQ; a variant is named by its letters at X, in order, P23837 (parent)
chain: MKKLLRLFFPLSLRVRFLLATAAVVLVLSLAYGMVALIGYSVSFDKTTFRLLRGESNLFYTLAKWENNKLHVELPENIDKQSPTMTLIYDENGQLLWAQRDVPWLMKMIQPDWLKSNGFHEIEADVNDTSLLLSGDHSIQQQLQEVREDDDDAEMTHSVAVNVYPATSRMPKLTIVVVDTIPVELKSSYMVWSWFIYVLSANLLLVIPLLWVAAWWSLRPIEALAKEVRELEEHNRELLNPATTRELTSLVRNLNRLLKSERERYDKYRTTLTDLTHSLKTPLXXLQXXLRSLRSEKMSVSDAEPVMLEQISRISQQIGYYLHRASMRGGTLLSRELHPVAPLLDNLTSALNKVYQRKGVNISLDISPEISFVGEQNDFVEVMGNVLDNACKYCLEFVEISARQTDEHLYIVVEDDGPGIPLSKREVIFDRGQRVDTLRPGQGVGLAVAREITEQYEGKIVAGESMLGGARMEVIFGRQHSAPKDE

Variants of: B1
Assay: enrichment ratio after two sorts for PhoP signalling (ratio (wild type AVST 3.29)); higher = more functional
Settings: with PhoP (E. coli)

Row | Variant | enrichment ratio
1 | QQNY | 2.46
2 | WMDF | ≤ 0.25
3 | ACYH | ≤ 0.25
4 | QTFW | ≤ 0.25
5 | GYDH | ≤ 0.25
6 | QCGH | 24.2
7 | QCDH | 18.8
8 | QCNH | ≤ 0.25
9 | QCTH | ≤ 0.25
10 | QCCA | ≤ 0.25
11 | EMTV | ≤ 0.25
12 | PVLS | ≤ 0.25
13 | KFLE | ≤ 0.25
14 | KSER | ≤ 0.25
15 | QPLC | ≤ 0.25
16 | FFLC | ≤ 0.25
17 | QFLC | ≤ 0.25
18 | MSLC | 11.7
19 | FSLC | 12.4
20 | SYLC | 0.631
21 | SILC | 8.13
22 | MSTS | 0.73

Row | Variant | enrichment ratio
23 | FQLC | 2.14
24 | QGLC | 15.9
25 | SSLC | 15.2
26 | FPLC | ≤ 0.25
27 | EGVI | ≤ 0.25
28 | VVAR | ≤ 0.25
29 | WYHC | ≤ 0.25
30 | SWDN | ≤ 0.25
31 | MGQS | ≤ 0.25
32 | LWFG | ≤ 0.25
33 | HKKG | ≤ 0.25
34 | RSIL | ≤ 0.25
35 | YKDC | ≤ 0.25
36 | IGWW | ≤ 0.25
37 | PKQD | ≤ 0.25
38 | LTKR | ≤ 0.25
39 | HYAP | ≤ 0.25
40 | TSLC | 18.4
41 | MMLC | ≤ 0.25
42 | KSLC | ≤ 0.25
43 | PNER | ≤ 0.25
44 | RFQL | ≤ 0.25

Row | Variant | enrichment ratio
45 | KYAF | ≤ 0.25
46 | SIAF | 15.1
47 | AKAF | 5.84
48 | SQAF | 3.99
49 | KKAF | ≤ 0.25
50 | AIAF | 12.4
51 | GPRN | ≤ 0.25
52 | NCRE | ≤ 0.25
53 | DCLW | ≤ 0.25
54 | PYCA | ≤ 0.25
55 | HYKI | ≤ 0.25
56 | YMVL | ≤ 0.25
57 | DVFV | ≤ 0.25
58 | GGCI | 0.663
59 | RGCS | 0.323
60 | GYCS | ≤ 0.25
61 | GGCS | 13.1
62 | NGCS | ≤ 0.25
63 | TGCS | 13
64 | ITCL | ≤ 0.25
65 | MTCI | ≤ 0.25
66 | TTCL | 18.5

Row | Variant | enrichment ratio
67 | MTCL | 12.8
68 | GTCL | 9.42
69 | WLCL | ≤ 0.25
70 | PLCL | ≤ 0.25
71 | YTCL | 5.77
72 | LTCL | ≤ 0.25
73 | STCL | 15.7
74 | MTRL | ≤ 0.25
75 | SLCL | 11.2
76 | GTAR | ≤ 0.25
77 | FHNH | ≤ 0.25
78 | YRKS | ≤ 0.25
79 | GQTP | ≤ 0.25
80 | THVR | ≤ 0.25
81 | MGQG | ≤ 0.25
82 | EIWF | ≤ 0.25
83 | RYFG | ≤ 0.25
84 | GLNL | ≤ 0.25
85 | GLEL | ≤ 0.25
86 | GLCL | 13.5
